# Most compounds without a hit are left out; they make up all but 1.6% or so of the library.
# KCNQ2 inh – rat KCNQ2 potassium channel inhibitors, primary screen, cell-based, CHO-K1, FluxOR thallium flux, B-score | 1.1% of 310,000 active | AID 2156, 2009 | 20 min; stronger effect = lower value | B-score at 10 µM;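 active = fluorescence ratio B-score at most minus 3 library SDs, with starting brightness B-score within 2 library SDs, cut at about -5.5 in these data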
# KCNQ2 pot – potentiators of rat KCNQ2 potassium channel | AID 2239, 2010 | B-score at 10 µM | CHO-K1 KCNQ2, FluxOR thallium flux fluorescence; stronger effect = higher value | Potassium voltage-gated channel subfamily KQT member 2 (Rattus norvegicus), O88943 | 0.54% of 310,000 active;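 active = fluorescence ratio B-score at least 3 SD of library B-scores, with initial fluorescence B-score within 3 of them, cut at about 5.3 in these data; same plate scores as AID 2156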;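 note: B-score of peak minus minimum over baseline fluorescence ratio after K+ and Tl+ stimulus; positive B-score means potentiation of KCNQ2 with more thallium influx and brighter signal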
# Kir21 confirm – mouse Kir2.1 channel blockers, retest, confirmation, cell-based, FluxOR thallium flux, duplicate | Kir2.1-expressing cells, FluxOR thallium flux fluorescence; stronger effect = lower value | 41% of 2,300 active | Tl flux remaining, % of negative control (stronger effect = lower value), % at 10 µM | shares compounds with KCNQ2 pot;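 active = Primary-screen hit whose thallium flux fell at least 3 control SD below untreated wells in both duplicates, with normal baseline fluorescence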
# HEK293 ctr – parental HEK293 activity in Kir2.1 inhibitor counter-screen. shares compounds with KCNQ2 pot. parental HEK293 cells, FluxOR thallium flux fluorescence; 0% = unstimulated blank wells. FluxOR signal as % of negative control (100 = no effect), % at 10 µM. 19% of 2,300 active. AID 2105;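 active = dye signal at least 3 control SD above or below untreated wells in both duplicates, raw fluorescence within 3, either direction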;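 note: percent is based on the flux ratio of peak minus minimum fluorescence over baseline F0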
# CHO-K1 ctr – nonspecific thallium flux increase in parental CHO-K1, confirmation, counter-screen for KCNQ2 potentiator project, cell-based, FluxOR thallium flux, duplicate. parental CHO-K1 cells, FluxOR thallium flux fluorescence; zero = vehicle mean+3SD, 100% = vehicle-minus-blank window. activity increase over 3SD of controls, % at 10 µM. 43% of 1,200 active. shares compounds with KCNQ2 pot;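 active = signal rise of at least 3 SD above the untreated control mean, in both duplicate wells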;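 note: counter screen of KCNQ2 potentiator hits so any rise reflects channel-independent effects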
# KCNQ1 sel pot – human KCNQ1 channel potentiation off-target, confirmation, selectivity assay for KCNQ2 potentiator project, cell-based, CHO, FluxOR thallium flux | AID 2283, 2010 | CHO KCNQ1 stable, FluxOR thallium flux fluorescence; beyond 3SD, as % of vehicle-control signal | shares compounds with KCNQ2 pot | 28% of 1,200 active | activation over 3SD threshold, % at 10 µM;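 active = fluorescence ratio rise of at least 3 SD of vehicle wells above their mean, in both replicate wells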
# Target sequence (P51787 whole entry, looked up): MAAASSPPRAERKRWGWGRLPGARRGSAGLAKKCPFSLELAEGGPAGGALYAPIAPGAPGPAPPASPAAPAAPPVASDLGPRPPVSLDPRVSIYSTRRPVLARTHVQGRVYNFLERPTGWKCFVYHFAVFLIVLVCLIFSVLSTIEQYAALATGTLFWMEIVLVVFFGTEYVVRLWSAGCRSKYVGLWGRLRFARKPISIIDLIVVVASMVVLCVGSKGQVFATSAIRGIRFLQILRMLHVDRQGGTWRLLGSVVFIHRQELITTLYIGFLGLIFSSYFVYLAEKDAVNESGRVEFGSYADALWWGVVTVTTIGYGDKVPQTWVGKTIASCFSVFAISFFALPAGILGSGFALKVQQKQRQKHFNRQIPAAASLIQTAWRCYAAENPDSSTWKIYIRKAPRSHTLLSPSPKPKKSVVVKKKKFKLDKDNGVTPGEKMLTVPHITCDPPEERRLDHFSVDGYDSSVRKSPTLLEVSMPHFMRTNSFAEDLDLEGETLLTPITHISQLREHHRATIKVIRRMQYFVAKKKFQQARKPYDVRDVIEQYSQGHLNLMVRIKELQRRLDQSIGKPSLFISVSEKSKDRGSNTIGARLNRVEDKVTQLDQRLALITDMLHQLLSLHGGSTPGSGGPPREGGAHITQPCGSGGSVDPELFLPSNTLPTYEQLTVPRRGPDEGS
# KCNQ2 pot conf – rat KCNQ2 channel potentiators, confirmation, cell-based, CHO, FluxOR thallium flux, duplicate | AID 2287, 2010 | CHO-KCNQ2 cells, FluxOR thallium flux fluorescence | potentiation, less the hit threshold, % at 10 µM | shares compounds with KCNQ2 pot | 68% of 1,200 active;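 active = fluorescence ratio rising 3 SD or more over the vehicle control mean in both replicates, plus primary screen hit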;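 note: peak minus minimum thallium fluorescence divided by baseline after K/Tl stimulus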
# Kir21 spec – mouse Kir2.1 channel activation off-target, confirmation, selectivity assay for KCNQ2 potentiator project, cell-based, HEK293, FluxOR thallium flux; 2% of 1,200 active; shares compounds with KCNQ2 pot; HEK293 Kir2.1, FluxOR thallium flux fluorescence; activity over 3SD threshold, % at 10 µM;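 active = fluorescence ratio rise of at least 3 SD above the vehicle-control mean, seen in both replicates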
# KCNQ2 W236L pot – potentiators of retigabine-insensitive KCNQ2 W236L, mechanism study for KCNQ2 potentiator project, cell-based, rat KCNQ2 W236L, CHO, automated patch clamp | automated patch clamp current | current increase over 3SD of negative controls (%), stronger effect = higher value, % at 25 µM | 10% of 940 active | AID 2558, 2010 | shares compounds with KCNQ2 pot;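 active = current increase at least 3 SD of the untreated controls above them in both duplicate recordings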
# A number is an active result; - = inactive; . = no result given.
SMILES,KCNQ2 inh,KCNQ2 pot,Kir21 confirm,HEK293 ctr,others
Cc1ccc(C(=O)Nc2nc(C(C)(C)C)cs2)s1,-,6.64,-,-,CHO-K1 ctr=18.3;KCNQ1 sel pot=-;KCNQ2 pot conf=-;Kir21 spec=-;KCNQ2 W236L pot=-
COc1ccc(OC)c(NC(=O)NC2CCCCCCC2)c1,-,12,-,-,CHO-K1 ctr=-;KCNQ1 sel pot=-;KCNQ2 pot conf=3.5;Kir21 spec=-;KCNQ2 W236L pot=-
Cc1cc(O)c(C(C)C)cc1NS(=O)(=O)c1ccccc1,-,.,45.0%,-,
Cc1ccccc1OCC(=O)NCCCNC(=O)c1ccncc1,-,.,.,.,
CN1/C(=C\C(=S)NC(=O)c2ccc([N+](=O)[O-])cc2)C(C)(C)c2ccccc21,-,.,.,.,
CCC(C)NC(=O)C1CCC(CNS(=O)(=O)c2ccccc2)CC1 (configuration not stated),-,-,.,.,
Cc1ccc(-n2cc(CNCCCn3ccnc3C)c(-c3ccc(F)cc3)n2)cc1,-,.,60%,-,
COc1ccc(-c2nc(CN3CCN(C(=O)c4ccco4)CC3)c(C)o2)c(F)c1,-,-,.,.,
Cc1ccc(CNC(=O)CSc2nnc(CNC(=O)c3ccccc3)o2)cc1,-,.,.,.,
COC(=O)c1ccccc1NC(=O)CSc1n[nH]c(-c2ccco2)n1,-,.,.,.,
Oc1ccccc1Nc1nc(NCC2CCCO2)c2ccccc2n1 (configuration not stated),-,.,46%,-,
COC(=O)CCC(=O)c1ccn(S(=O)(=O)c2ccccc2)c1,-,.,.,.,
COc1ccc(S(=O)(=O)N2CCc3ccccc32)cc1C(=O)Nc1ccc(C(N)=O)cc1,-,.,.,.,
COCCn1c(SCC(=O)Nc2nc(C)c(Cl)cc2Cl)nc2ccccc21,-,-,62%,-,
O=C(OCC(=O)N1CCN(S(=O)(=O)c2ccc(Cl)cc2)CC1)c1cccc(OC(F)F)c1,-,11.1,-,-,CHO-K1 ctr=-;KCNQ1 sel pot=-;KCNQ2 pot conf=12.5;Kir21 spec=-;KCNQ2 W236L pot=-
Cc1ccccc1NC(=O)c1ccc(C)c(S(=O)(=O)Nc2cccnc2)c1,-,.,.,.,
COc1ccc(CNCCC(c2ccc(OC(C)C)cc2)c2ccccc2OC)cc1 (configuration not stated),-,.,29%,-,
CCSc1cc(N2CCCC2)nc(-c2ccccc2Cl)n1,-,.,.,.,
O=C(Cc1ccc(F)cc1)Nc1nccs1,-,.,.,.,
COc1ccc(OC)c(NC(=O)C2CC2c2ccccc2)c1 (configuration not stated),-,19,-,72%,CHO-K1 ctr=-;KCNQ1 sel pot=8.9;KCNQ2 pot conf=59;Kir21 spec=-;KCNQ2 W236L pot=-
CCOc1ccc(S(=O)(=O)N2CCC(C(=O)NCc3cccnc3)CC2)cc1C,-,-,.,.,
Oc1c(Cl)cc(Cl)cc1C=Nc1ccc2c(c1)OCCO2,-,8.5,-,-,CHO-K1 ctr=92;KCNQ1 sel pot=-;KCNQ2 pot conf=-;Kir21 spec=-;KCNQ2 W236L pot=-
COC(=O)C1=C(C)N(Cc2ccccc2)C(=NCC(C)C)N[C@H]1c1ccccc1,-,.,-,-,
CC(Oc1ccccc1)c1ccnn1S(=O)(=O)c1ccccc1 (configuration not stated),-,.,52%,-,
COc1ccc(CN(CC2CCC(C(=O)O)CC2)C(=S)Nc2ccc(C)c(Cl)c2)cc1 (configuration not stated),-,.,.,.,
SMILES,KCNQ2 inh,KCNQ2 pot,Kir21 confirm,HEK293 ctr,others
CCOc1ccc(N(CC(=O)NC2CCC(C)CC2)S(=O)(=O)c2c(C)noc2C)cc1 (configuration not stated),-,-,.,.,
O=[N+]([O-])c1ccccc1Oc1cnc2ccccc2n1,-,-,.,.,
CC1CCc2c(sc3ncnc(SCC(=O)c4ccccc4)c23)C1 (configuration not stated),-,-,.,.,
O=C(COC(=O)c1ncc(Cl)c(Cl)c1Cl)Nc1ccc(Cl)cn1,-,-,.,.,
COCCN(C(=O)COC(=O)CSc1ccc2ccccc2c1)c1c(N)n(Cc2ccccc2)c(=O)[nH]c1=O,-,.,.,.,
Cc1ccc(OCC(=O)NC2CCS(=O)(=O)C2)c([N+](=O)[O-])n1 (configuration not stated),-,.,.,.,
COC(=O)N1C/C=C\C(c2ccc(OC)cc2)N(Cc2ccc(F)cc2)C(=O)C1 (configuration not stated),-,-,.,.,
CC1=C(C(=O)NCc2ccco2)C2(CCC(C)CC2)OC1=O (configuration not stated),-,-,.,.,
NS(=O)(=O)c1cccc(NC(=O)CNC(=O)CC23CC4CC(CC(C4)C2)C3)c1,-,-,.,.,
COc1ccc(Cl)cc1NC(=O)CN(C)C(=O)c1cc2ccccc2cc1O,-,-,.,.,
Cc1[nH]c2ccccc2c1C(=O)CN1CCN(c2ccc(Cl)cc2)CC1,-,-,.,.,
CCN(c1ccc(C)cc1C)S(=O)(=O)c1nnc(NC(=O)C(C)(C)C)s1,-,.,.,.,
CCCCn1c(-c2csc(CCC)c2)n[nH]c1=S,-,9.1,-,172%,CHO-K1 ctr=-;KCNQ1 sel pot=-;KCNQ2 pot conf=20;Kir21 spec=-;KCNQ2 W236L pot=-
Cn1ccc(C(=O)N/N=C/c2ccncc2)n1,-,-,.,.,
COc1ccc2c(c1)CCCN2C(N)=Nc1ccc(Cl)cc1,-,-,37%,-,
CCCc1nn2c(=O)cc(CSCC(=O)Nc3ccccc3OC)nc2s1,-,.,.,.,
Cc1ccc(-n2cc(CNCCCn3cccn3)c(-c3cccc(C)c3)n2)cc1,-,.,.,.,
CCCNC(=S)Nc1ccc(Br)cc1,-,-,.,.,

# Bioassay records from PubChem.
